Laboratory results taken from PubChem BioAssay (NCI).
Compounds without any hit were thinned out: in the full panel of roughly 83,000, 20% have a hit.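 Assay: single dose, 48 h. Readout: percent growth (0 = no net growth; negative = cell death). Active: <10.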 Calls of active or inactive are those of the source.

Tests used:
Assay in all cases: NCI-60 one-dose screen, 48 h (100 = growth as untreated, 0 = no growth, -100 = all killed)
Conditions in all cases: 10 µM unless noted
DU-145 prostate = tested on: DU-145 prostate
K-562 leukemia = tested on: K-562 leukemia
MALME-3M melanoma = tested on: MALME-3M melanoma
MDA-MB-231 breast = tested on: MDA-MB-231 breast
RXF 393 renal = tested on: RXF 393 renal
SF-268 CNS = tested on: SF-268 CNS
SF-295 CNS = tested on: SF-295 CNS
SF-539 CNS = tested on: SF-539 CNS
UACC-257 melanoma = tested on: UACC-257 melanoma
M14 melanoma = tested on: M14 melanoma
HCT-15 colon = tested on: HCT-15 colon
HT29 colon = tested on: HT29 colon
SNB-75 CNS = tested on: SNB-75 CNS
SNB-19 CNS = tested on: SNB-19 CNS
PC-3 prostate = tested on: PC-3 prostate
SK-MEL-5 melanoma = tested on: SK-MEL-5 melanoma
UACC-62 melanoma = tested on: UACC-62 melanoma
LOX IMVI melanoma = tested on: LOX IMVI melanoma
SK-MEL-28 melanoma = tested on: SK-MEL-28 melanoma
U251 CNS = tested on: U251 CNS

Measured: growth

COc1ccc(NC(=O)c2sc3nc4c(cc3c2N)CCCC4)cc1
active: K-562 leukemia 6.99% | RXF 393 renal -4.44% | SF-295 CNS 8.64% | SF-539 CNS 3.47% | HT29 colon 0.414% | SK-MEL-5 melanoma 5.04%
inactive: DU-145 prostate 11.5% | MALME-3M melanoma 54.8% | MDA-MB-231 breast 49.2% | SF-268 CNS 58.8% | UACC-257 melanoma 53% | M14 melanoma 18.3% | HCT-15 colon 28.6% | SNB-75 CNS 17.3% | SNB-19 CNS 34.7% | PC-3 prostate 26.9% | UACC-62 melanoma 43% | LOX IMVI melanoma 35.8% | SK-MEL-28 melanoma 62.3%

CCOC(=O)NN1CC(O)=C(c2nc(-c3ccc(Br)cc3)cs2)C1=N
inactive: DU-145 prostate 105% | K-562 leukemia 78.4% | MALME-3M melanoma 112% | MDA-MB-231 breast 104% | RXF 393 renal 82.9% | SF-268 CNS 108% | SF-295 CNS 90.9% | SF-539 CNS 96.7% | UACC-257 melanoma 96.4% | M14 melanoma 156% | HCT-15 colon 115% | HT29 colon 108% | SNB-75 CNS 101% | SNB-19 CNS 98.7% | SK-MEL-5 melanoma 103% | UACC-62 melanoma 110% | LOX IMVI melanoma 106% | SK-MEL-28 melanoma 113%

Cc1nn(-c2ccccc2)c(/N=C/N(C)C)c1/C=C/C(=O)c1ccc(Cl)cc1
inactive: DU-145 prostate 122% | K-562 leukemia 59.6% | MALME-3M melanoma 90.1% | MDA-MB-231 breast 77.2% | RXF 393 renal 97.8% | SF-268 CNS 118% | SF-295 CNS 106% | SF-539 CNS 101% | UACC-257 melanoma 119% | M14 melanoma 94.7% | HCT-15 colon 62.7% | HT29 colon 95.4% | SNB-75 CNS 91.6% | SNB-19 CNS 100% | PC-3 prostate 85.9% | SK-MEL-5 melanoma 89.3% | UACC-62 melanoma 88.3% | LOX IMVI melanoma 49% | SK-MEL-28 melanoma 89.6%

COc1cccc(NC(=O)c2cccc(C3CCc4c(cc(OC)c(OC)c4OC)O3)c2)c1 (stereo unspecified)
inactive: DU-145 prostate 79.6% | K-562 leukemia 35.6% | MALME-3M melanoma 72.7% | MDA-MB-231 breast 32.2% | RXF 393 renal 88.9% | SF-268 CNS 91.2% | SF-295 CNS 70.9% | SF-539 CNS 92% | UACC-257 melanoma 78.1% | M14 melanoma 56.9% | HCT-15 colon 63.2% | HT29 colon 71.9% | SNB-75 CNS 85.6% | SNB-19 CNS 74.1% | U251 CNS 75.5% | SK-MEL-5 melanoma 36.4% | LOX IMVI melanoma 59.9% | SK-MEL-28 melanoma 81.5%

COc1ccc(NC(=O)c2sc3nc(C)c(C(O)c4ccccc4)cc3c2N)cc1 (stereo unspecified)
inactive: DU-145 prostate 14.1% | MALME-3M melanoma 38% | MDA-MB-231 breast 27.7% | SF-268 CNS 50.3% | SF-295 CNS 23.1% | UACC-257 melanoma 64.4% | HCT-15 colon 24.9% | HT29 colon 13.1% | SNB-75 CNS 20.3% | SNB-19 CNS 28.6% | PC-3 prostate 23.4% | SK-MEL-5 melanoma 23.2% | UACC-62 melanoma 26.2% | LOX IMVI melanoma 55.1% | SK-MEL-28 melanoma 57%
active: K-562 leukemia 8.04% | RXF 393 renal -7.22% | SF-539 CNS -4.84% | M14 melanoma 7.65%

O=C1/C(=C/c2ccc(C(F)(F)F)cc2)COc2ccc(O)cc21
inactive: DU-145 prostate 99.1% | MALME-3M melanoma 88.7% | MDA-MB-231 breast 79.4% | RXF 393 renal 102% | SF-268 CNS 85.3% | SF-295 CNS 99.1% | SF-539 CNS 86.7% | UACC-257 melanoma 98.1% | M14 melanoma 85.6% | HCT-15 colon 40.6% | HT29 colon 44.2% | SNB-75 CNS 81.1% | SNB-19 CNS 85.3% | SK-MEL-5 melanoma 97.4% | UACC-62 melanoma 80.2% | SK-MEL-28 melanoma 100%
active: K-562 leukemia 5.54% | LOX IMVI melanoma 2.9%

Cc1cc(N2CCN(C)CC2)nc(NCc2cc(Nc3ccnc4cc(Cl)ccc34)ccc2F)n1
active: K-562 leukemia 2.5% | MALME-3M melanoma -76.6% | MDA-MB-231 breast -56.5% | RXF 393 renal -70.9% | SF-268 CNS 8.21% | SF-295 CNS -70.1% | SF-539 CNS -83.4% | UACC-257 melanoma -73.5% | M14 melanoma -65% | HCT-15 colon -17.6% | HT29 colon -56.1% | SK-MEL-5 melanoma -98% | UACC-62 melanoma -59.1% | LOX IMVI melanoma -70.1% | SK-MEL-28 melanoma -75.4%
inactive: DU-145 prostate 10.5% | SNB-75 CNS 21.2% | SNB-19 CNS 34.3% | PC-3 prostate 28.6%

CN1CCCc2cc(/C=C3/SC(=S)N(CCc4ccc(O)cc4)C3=O)ccc21
inactive: DU-145 prostate 85.9% | K-562 leukemia 27.6% | MALME-3M melanoma 96.6% | MDA-MB-231 breast 81.8% | RXF 393 renal 94.6% | SF-268 CNS 76.3% | SF-295 CNS 99.7% | SF-539 CNS 84.8% | UACC-257 melanoma 93.2% | M14 melanoma 78.6% | HCT-15 colon 56.7% | HT29 colon 86.3% | SNB-75 CNS 74.1% | SNB-19 CNS 92.9% | U251 CNS 94.4% | SK-MEL-5 melanoma 92% | UACC-62 melanoma 71.9% | SK-MEL-28 melanoma 88.5%

CCN(CCO)CC(C)Nc1ccc([N+](=O)[O-])c2sc3ccccc3c(=O)c12 (stereo unspecified)
inactive: DU-145 prostate 41.3% | K-562 leukemia 12.5% | MALME-3M melanoma 13.4% | MDA-MB-231 breast 48.8% | SF-268 CNS 36.1% | SF-295 CNS 17.4% | SF-539 CNS 25% | UACC-257 melanoma 31.5% | M14 melanoma 29.3% | HCT-15 colon 27.2% | HT29 colon 11.3% | SNB-75 CNS 36.4% | SNB-19 CNS 43.2% | PC-3 prostate 28.3% | SK-MEL-5 melanoma 12.3% | UACC-62 melanoma 29.8% | LOX IMVI melanoma 16.2% | SK-MEL-28 melanoma 44.4%
active: RXF 393 renal 9.27%

O=C(CSc1nnc2sc(Nc3cccc(Cl)c3)nn12)c1ccc(F)cc1
inactive: DU-145 prostate 104% | K-562 leukemia 90.6% | MALME-3M melanoma 116% | MDA-MB-231 breast 79.7% | RXF 393 renal 102% | SF-268 CNS 101% | SF-295 CNS 97.2% | SF-539 CNS 102% | UACC-257 melanoma 102% | M14 melanoma 96% | HCT-15 colon 92.3% | HT29 colon 90.5% | SNB-75 CNS 104% | SNB-19 CNS 95.5% | U251 CNS 97.9% | SK-MEL-5 melanoma 98.5% | LOX IMVI melanoma 91.7% | SK-MEL-28 melanoma 104%

O=C1CCC(C(=O)NN(c2ccccc2)c2ccccc2)N1 (stereo unspecified)
inactive: DU-145 prostate 101% | K-562 leukemia 12.2% | MALME-3M melanoma 104% | MDA-MB-231 breast 110% | RXF 393 renal 118% | SF-268 CNS 83.2% | SF-295 CNS 99% | SF-539 CNS 94.6% | UACC-257 melanoma 102% | M14 melanoma 12% | HCT-15 colon 103% | HT29 colon 111% | SNB-75 CNS 89.2% | SNB-19 CNS 100% | PC-3 prostate 14.3% | SK-MEL-5 melanoma 106% | UACC-62 melanoma 94.4% | LOX IMVI melanoma 95% | SK-MEL-28 melanoma 109%

O=C(CCCCNC(=O)c1cc(=O)c(O)co1)Nc1ccccc1
inactive: DU-145 prostate 104% | K-562 leukemia 13.3% | MALME-3M melanoma 43% | MDA-MB-231 breast 99% | RXF 393 renal 55.5% | SF-268 CNS 91% | SF-295 CNS 102% | SF-539 CNS 92.5% | UACC-257 melanoma 88.7% | M14 melanoma 81.5% | HCT-15 colon 49% | HT29 colon 98.2% | SNB-75 CNS 84.9% | SNB-19 CNS 102% | PC-3 prostate 95.9% | SK-MEL-5 melanoma 98.6% | UACC-62 melanoma 90.1% | SK-MEL-28 melanoma 103%

N#Cc1c(NC(=O)c2cccs2)[n+]([O-])c2ccc(Cl)cc2[n+]1[O-]
inactive: DU-145 prostate 121% | K-562 leukemia 106% | MALME-3M melanoma 92% | MDA-MB-231 breast 82.7% | RXF 393 renal 127% | SF-268 CNS 106% | SF-295 CNS 93.8% | SF-539 CNS 108% | UACC-257 melanoma 120% | M14 melanoma 80.2% | HCT-15 colon 111% | HT29 colon 107% | SNB-75 CNS 91.7% | SNB-19 CNS 103% | PC-3 prostate 96% | SK-MEL-5 melanoma 37.7% | UACC-62 melanoma 82.2% | LOX IMVI melanoma 94.8% | SK-MEL-28 melanoma 106%
